# Screens (PubChem BioAssay)
# This is a sample that favours compounds with a hit; in the whole collection about 1.2% have one here.
# ASM inhibitor: Inhibitors of Secretory Acid Sphingomyelinase (S-ASM): qHTS. Sphingomyelin phosphodiesterase (Homo sapiens), P17405. placental ASM, HMU-PC fluorogenic substrate, 60 min. Potency, µM (titrated, usually from 57.5 µM), for inactives: top-dose activity change, negative = inhibition, actives largely listed as inhibitors. 340,000 tested, 0.006% active. AID 504937, 2011; note: potency is the fitted concentration of half-maximal effect
# Target sequence (P17405 47-631 limits assumed): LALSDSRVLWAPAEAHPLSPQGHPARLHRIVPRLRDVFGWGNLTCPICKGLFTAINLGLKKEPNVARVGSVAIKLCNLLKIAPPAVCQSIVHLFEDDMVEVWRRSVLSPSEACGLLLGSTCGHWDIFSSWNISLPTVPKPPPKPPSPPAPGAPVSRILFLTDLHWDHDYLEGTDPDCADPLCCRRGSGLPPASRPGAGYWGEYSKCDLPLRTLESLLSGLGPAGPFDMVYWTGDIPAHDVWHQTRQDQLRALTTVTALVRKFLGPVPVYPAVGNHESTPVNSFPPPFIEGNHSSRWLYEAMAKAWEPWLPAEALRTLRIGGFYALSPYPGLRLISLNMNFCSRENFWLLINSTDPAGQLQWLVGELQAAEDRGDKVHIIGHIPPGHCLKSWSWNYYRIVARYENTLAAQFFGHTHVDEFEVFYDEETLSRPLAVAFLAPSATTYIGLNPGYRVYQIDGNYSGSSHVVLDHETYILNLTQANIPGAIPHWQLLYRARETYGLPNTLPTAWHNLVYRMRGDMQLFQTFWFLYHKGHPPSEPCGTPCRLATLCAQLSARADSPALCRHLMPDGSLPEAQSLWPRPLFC
#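 Human placenta-derived ASM enzyme was preincubated with compound for 10 minutes at room temperature, then given fluorogenic substrate HMU-PC0 (9 uM final) for 60 minutes at 37 °C; a pH 10 stop preceded fluorescence reading at Ex 386/Em 447 nm.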
# TSG101-PTAP inh: qHTS Assay for Iinhibitors of HIV-1 Budding by Blocking the Interaction of PTAP/TSG101; Tumor susceptibility gene 101 protein (Homo sapiens), Q99816; Fluorescence polarization, FITC-PTAP peptide / Tsg101 binding; Potency, µM (titrated, usually from 115 µM), for the others: at the highest dose activity change, negative = inhibition, most hits filed as inhibitors; 340,000 tested, under 10 active; AID 493005, 2010; active = well fitted inhibition curve with a large enough effect in the main read-out, with a control signal flat, not every such curve was filed as active; inconclusive = small, poorly fitted or top-dose-only effect, or effect the other way, or a change in a side signal; inactive = no such curve, though single readings can be large or run the other way; note: potency is the fitted concentration of half-maximal effect; % of control where 0% means no effect
#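 Fluorescence polarization binding of Tsg101 binding domain (10 uM final) to FITC-labeled PTAP peptide (50 nM final) in HEPES pH 7.5 buffer with NaCl, Tween 20, EDTA, TCEP. Compounds added before peptide; binding 20 min at RT.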
# BRCA1 expr up: qHTS Assay to Identify Small Molecule Activators of BRCA1 Expression. 380,000 tested, 1.1% active. AID 624202, 2012. MCF7-BRCA1-FFLuc reporter, luminescence, 48 h; response scale: scaled: vehicle 0%, 10 µM genistein 100%. Potency, µM (doses to about 46.1 µM), for the others: at the top dose activation, hits mostly activators; note: potency is the fitted concentration of half-maximal effect; nearly all actives have a fitted effect of over 80% in size
#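 48 h compound treatment of MCF7-BRCA1-FFLuc cells (phenol-red free MEM, 37 °C), then 15 min with luciferase substrate and luminescence imaging.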
# TSHR antag: Antagonists of the Thyroid Stimulating Hormone Receptor: HTS campaign; AID 504810, 2011; 330,000 tested, 0.2% active; activity change, negative = inhibition, % at 11.5 µM; TSHR-expressing cells, TSH-stimulated cAMP HTRF, 2 h; hits give low values;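 active = activity change below a set negative limit, meaning inhibition stronger than a set level, cut at about -70% in these data; inconclusive = activity change between two set negative limits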; note: % is set by controls: 0 for no effect and ±100 for the full control effect
#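 Competitive HTRF cAMP read-out (cryptate anti-cAMP antibody, cAMP-d2; 30 min, room temperature) in freshly harvested TSHR cells. Compounds added before TSH at EC80 (4nM final), followed by 2 hours' incubation at 37 deg C.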
# Apoferritin bind: qHTS Assay for Identification of Novel General Anesthetics; 350,000 tested, 0.074% active; Potency, µM (top dose mostly 77.5 µM), for inactives: at the top dose activity change, negative = displacement, actives largely listed as inhibitors; apoferritin/1-aminoanthracene competitive binding, fluorescence; Ferritin light chain (Equus caballus), P02791; note: potency is the fitted concentration of half-maximal effect; % is set by controls: 0 for no effect and ±100 for the full control effect; nearly all actives have a fitted effect of over 20% in size
#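 Apoferritin-based anesthetic binding model; compound displacement of fluorescent 1-AMA measured as endpoint fluorescence after 10 minutes at room temperature, scaled to free-ligand and complex controls.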
# * hit, by the source's call; ? = inconclusive; . = no result shown; [ ] = dose if it differs, or a comment. Unless noted, calls come from the whole dose curve; as a rule, active = well fitted curve in the direction sought with a large enough effect; inconclusive = small, poorly fitted or top-dose-only effect, or another doubt; inactive = no such curve, though single readings can be large; an effect the other way counts as inactive or inconclusive.
SMILES,ASM inhibitor,TSG101-PTAP inh,BRCA1 expr up,TSHR antag,Apoferritin bind
Cc1cc2ncc(-c3ccccc3)nc2cc1C,0%,-1%,?,-12,1%
O=c1[nH]/c(=C/c2ccc3c(c2)OCO3)c(=O)[nH]/c1=C\c1ccc2c(c1)OCO2,.,.,1%,.,.
CCCCCCCCNc1ncnc2ccccc12,-7%,-10%,-62%,?,-19%
COc1ccc(C(=O)c2ccsc2N)cc1,-2%,1%,11µM*,-2,-14%
NC(=O)c1cc2ccccc2o/c1=N/NC(=O)c1cccc(Cl)c1,-2%,-5%,-15%,-79*,-5%
CCOc1ccc2oc(C(=O)NCC3CCCO3)c(C)c2c1 (stereo not given),-2%,-1%,8.9µM*,-8,-5%
O=[N+]([O-])c1ccc(COc2ccccc2/C=N/O)cc1,-1%,-11%,10µM*,2,-6%
CCCCn1cnc2sc(-c3ccccc3)cc2c1=O,0%,-3%,?,27,-7%
CSCC[C@H](NC(=O)[C@H](CO)NC(=O)[C@H](Cc1ccc(O)cc1)NC(=O)[C@@H](N)CO)C(=O)N[C@@H](CCC(=O)O)C(=O)N[C@@H](Cc1cnc[nH]1)C(=O)N[C@@H](Cc1ccccc1)C(=O)N[C@@H](CCCNC(=N)N)C(=O)N[C@@H](Cc1c[nH]c2ccccc12)C(=O)NCC(=O)N[C@@H](CCCCN)C(=O)N1CCC[C@H]1C(=O)N[C@H](C(=O)NCC(=O)N[C@@H](CCCCN)C(=O)N[C@@H](CCCCN)C(=O)N[C@@H](CCCNC(=N)N)C(=O)N[C@@H](CCCNC(=N)N)C(=O)N1CCC[C@H]1C(=O)N[C@H](C(=O)N[C@@H](CCCCN)C(=O)N[C@H](C(=O)N[C@@H](Cc1ccc(O)cc1)C(=O)N1CCC[C@H]1C(=O)O)C(C)C)C(C)C)C(C)C,.,.,.,.,-2%
Cn1c(SCC(=O)NCc2ccco2)nnc1-c1cccc(NC(=O)c2ccccc2)c1,.,.,4%,.,.
O=C(Nc1ccccc1O)N1c2ccccc2Sc2ccccc21,25µM*,-4%,-1%,-1,-2%
CCOc1ccc(/C=N/OCC(=O)Nc2ccc(OCc3ccccc3)cc2)cc1OC,-6%,-1%,7.9µM*,32,-10%
O=C(C[n+]1cccc(I)c1)c1ccc(F)cc1,.,.,21%,.,.
O=C(Nc1cccc(-c2nnc(-c3ccccc3)o2)c1)C1CC1,-3%,1%,8.9µM*,-24,-7%
C[C@H]([C@H](C)N1CC(=O)NC(=O)C1)N1CC(=O)NC(=O)C1,.,.,.,.,2%
CC[C@H](C)[C@H](NC(=O)[C@H](Cc1ccc(O)cc1)NC(=O)[C@H](Cc1cnc[nH]1)NC(=O)[C@H](CCCNC(=N)N)NC(=O)[C@H](CC(C)C)NC(=O)[C@H](C)NC(=O)[C@H](CO)NC(=O)[C@H](Cc1ccc(O)cc1)NC(=O)[C@H](Cc1ccc(O)cc1)NC(=O)[C@H](CCCNC(=N)N)NC(=O)[C@H](C)NC(=O)[C@H](CCSC)NC(=O)[C@H](CC(=O)O)NC(=O)[C@H](CCC(=O)O)NC(=O)[C@H](C)NC(=O)[C@@H]1CCCN1)C(=O)N[C@@H](CC(N)=O)C(=O)N[C@@H](CC(C)C)C(=O)N[C@H](C(=O)N[C@H](C(=O)N[C@@H](CCCNC(=N)N)C(=O)N[C@@H](CCC(N)=O)C(=O)N[C@@H](CCCNC(=N)N)C(=O)N[C@@H](Cc1ccc(O)cc1)C(N)=O)[C@@H](C)O)[C@@H](C)CC,.,.,.,.,-1%
O=C(Nc1ccc(Cl)c(Cl)c1)Nc1ccccc1O,?,-6%,2.8µM*,?,?
C/C(=N\NC(=O)c1ccc(O)cc1)c1ccc(NC(=O)Cc2ccccc2)cc1,5%,-4%,8.9µM*,60,-20%
CCOCC(=O)Nc1c(C(=O)Nc2ccc3c(c2)OCCO3)oc2ccccc12,-3%,0%,2µM*,10,-3%
CCCCCc1nnc(NC(=O)C2COc3ccccc3O2)s1 (stereo not given),6%,-3%,15%,13,?
CCCCCn1cnc2sc(-c3ccccc3)cc2c1=O,-3%,-3%,5µM*,32,19%
COc1cc(/C=C2\SC(=O)N(c3ccccc3Cl)C2=O)cc([N+](=O)[O-])c1O,-9%,-7%,-31%,?,18µM*
C=C1C=C(C(F)F)n2ncc(C(=O)NCc3ccccc3)c2N1,.,.,-4%,.,.
Cc1ccccc1C(=O)NN(C)c1nc2ccccc2nc1C(F)(F)F,24%,-4%,1%,1,-4%
O=C(O)c1cc(S(=O)(=O)N2CCCCC2)sc1Cl,1%,0%,-3%,6,4%
SMILES,ASM inhibitor,TSG101-PTAP inh,BRCA1 expr up,TSHR antag,Apoferritin bind
CCCOc1cccc(-c2cc(C(=O)NN)c3ccccc3n2)c1,1%,-7%,-78%,1,-3%
O=C(Nc1cccc(-c2cnc3ccccc3n2)c1)c1ccccc1,-2%,-2%,18%,-1,-11%
O=C(COCc1cc(-c2cccs2)on1)NC1CCCCC1,4%,-1%,-2%,-88*,4%
Cn1cccc1/C=C1\SC(=O)N(c2ccc(O)cc2)C1=O,-1%,?,10µM*,-3,51%
O=C(N/N=C/C=C/c1ccc2c(c1)OCO2)c1ccc([N+](=O)[O-])cc1,-3%,-2%,-2%,5,-9%
O=C(Nc1ccccc1F)c1ccc(O)c2ncccc12,.,.,.,-7,.
O=c1c2cc(-c3ccccc3)sc2ncn1/N=C/c1ccco1,0%,-2%,11µM*,-23,-21%
Cc1nn(-c2ccccc2)c(Cl)c1/C=N/NC(=O)c1ccn[nH]1,2%,3%,?,-10,2%
COc1ccc(S(=O)(=O)NCCCC(=O)Nc2ccc(Sc3ccc(N)cc3)cc2)cc1,.,.,.,.,5%
Cc1nc(C)c(-c2ccc(SCC(=O)Nc3ccc(F)cc3F)nn2)s1,-4%,-2%,-16%,-6,-10%
CCCN1CNc2c(c(=O)[nH]c(=S)n2CCc2cccs2)C1,.,.,5%,.,.
O=C(CC1C(=O)NCCN1Cc1cccc(F)c1F)NCCCC1CCCC1 (stereo not given),-2%,1%,-13%,-82*,32µM*
